Results: PubChem BioAssay (EPA / NIEHS)
Inconclusive results are not listed. Activity calls are given as the source filed them. How the source made its calls, unless noted: active means hit-call score of the fitted dose curve at least 0.9, where 1 is the maximum; inconclusive means response in the unintended direction; inactive means score below 0.9.

How the values were obtained:
DIO1 (gene 1733) = assay: CCTE_GLTED_hDIO1: CCTE's human Deiodinase 1 (DIO1) Inhibition Assay, Great Lakes Toxicology and Ecology Division (GLTED) Lab (AID 2283987);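 further: isolated human DIO1 enzyme in a cell-free setup rather than cells; enzyme activity read as free iodide liberated from substrate via Sandell-Kolthoff colorimetry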
Outline: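 Inhibition read as reduced iodide release: after 3 h of human DIO1 with chemical, free iodide is quantified colorimetrically (Sandell-Kolthoff cerium/arsenic reaction). Triplicate plates, DMSO baseline.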

THRB (gene 7068) [1] = target: THRB (gene 7068) (UniProt P10828); assay: TOX21_TRB_BLA_Agonist_Followup_ratio: Tox21 Thyroid Hormone Receptor beta Agonism Beta-lactamase (BLA) Follow-Up Assay, Ratio (AID 2283954)
Outline: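 Human TRβ LBD–GAL4 DBD fusion in GeneBLAzer UAS-bla HEK293T cells; 11 concentrations in triplicate, 18 h at 37°C/5% CO2, T3 as agonist control. CCF4-AM substrate 2 h at room temperature; 460:530 nm ratio fitted for gain of signal versus DMSO.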

THRB (gene 7068) [2] = target: THRB (gene 7068) (UniProt P10828); assay: TOX21_TRB_COA_Agonist_Followup_ratio: Tox21 Thyroid Hormone Receptor beta Agonism through Coactivator Recruitment Follow-Up Assay, Ratio (AID 2283963; active means hit-call score of the fitted dose curve at least 0.9, where 1 is the maximum; inactive means score below 0.9)
Source text: TOX21_TRb_COA_Agonist_Followup is a secondary assay for specificity for the TOX21_TR_GH3_LUC_Agonist assay. The LanthaScreen TR-FRET TR coactivator assay kits were used to determine TR activity in a cell-free functional assay. A time-resolved fluorescence resonance energy transfer (TR-FRET) signal was indicative of coactivator (SRC-2) recruitment.TOX21_TRB_COA_Agonist_Followup_ratio is assay component calculated in the TOX21_TRB_COA_Agonist_Followup assay. The TR-FRET ratio of acceptor emission (ch2) to donor emission (ch1) is indicative of the resonance energy transfer to the fluorescein tag on the coactivator peptide following recruitment to the receptor.Data from the assay component […] was analyzed into 1 assay endpoint. This assay endpoint, […], was analyzed in the positive analysis fitting direction relative to DMSO as the negative control and baseline of activity. Using a type of inducible reporter, gain-of-signal activity can be used to understand changes in the reporter gene as they relate to the gene THRB. Furthermore, this assay endpoint can be referred to as a primary readout, because this assay has produced multiple assay endpoints and this ratio serves a reporter gene function to understand target activity. To generalize the intended target to other relatable targets, this assay endpoint is annotated to the nuclear receptor intended target family, where the subfamily is non-steroidal.
Cell Media Required: Growth (90% DMEM/F-12, 10% Fetal Bovine Calf Serum, 100U/ml Penicillin, 100 ug/ml Streptomycin), Assay (10ng/mL sodium selenite, 10 ug/mL humanapo-transferrin, 10 uM ethanolamine, 10 ug/mL insulin, 500 ug/mL bovine serum albumin (BSA))Assay Protocol: 4 uL mixture of the receptor LBDs expressed as glutathione S-transferase (GST) fusion proteins (2.5 nM for TRa and 5.0 nM for TRb) and BSA (0.10%; Sigma-Aldrich) were incubated with 23 nL of control or test compound. A time-resolved fluorescence resonance energy transfer(TR-FRET) signal was indicative of coactivator recruitment using a 2 uL mixture of fluoresce in-labeled SRC-2 peptide (200 nM) and terbium-labeled anti-GST antibody (2nM), which transferred resonance energy to the fluorescein tag on the coactivator peptide following recruitment to the receptor. Fluorescence emission ratios (520:495 nm) were collected by an Envision plate reader (excitation at 340 nm and emissions at 495 and 520 nm), and the measured values were normalized to 0% activity using DMSO-only wells and 100 activity using T3 control wells.

[3] = target: Retinoic acid receptor RXR-alpha (Homo sapiens) (UniProt P19793); assay: TOX21_TR_RXR_BLA_Agonist_Followup_ratio: Tox21 Thyroid Hormone Receptor beta Retinoid X Receptor alpha (RXRa) Agonism Beta-lactamase (BLA) Follow-Up Assay, Ratio (AID 2283968)
Outline: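 RXRa-UAS-bla HEK293T cells, 5 h attachment at 37C/5% CO2, then 11 concentrations in triplicate for 16 h; 9-cis retinoic acid positive control. FRET-B/GCCF4-AM substrate 2 h at room temperature; 460:530 nm ratio, fitted for gain versus DMSO.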

[4] = TOX21_TR_RXR_BLA_Agonist_Followup_viability: Viability Assessment in the Tox21 Thyroid Hormone Receptor beta Retinoid X Receptor alpha (RXRa) Agonism Beta-lactamase (BLA) Follow-Up Assay (AID 2283970)
Outline: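 RXRa-UAS-bla HEK293T cells, 2,500/well in phenol red-free DMEM with 2% charcoal-stripped FBS, dosed for 16 h at 37C. Viability measured by CellTiter-Glo ATP luminescence; fitted bidirectionally against DMSO baseline, loss of signal indicating cytotoxicity.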

THRB (gene 7068) [5] = target: THRB (gene 7068) (UniProt P10828); assay: TOX21_TRB_BLA_Antagonist_Followup_ratio: Tox21 Thyroid Hormone Receptor beta Antagonism Beta-lactamase (BLA) Follow-Up Assay, Ratio (AID 2283958)
Outline: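 HEK293T cells with a GAL4-TRb LBD fusion and UAS-bla reporter, 3,000 cells/well in phenol red-free DMEM with 2% charcoal-stripped FBS. Exposed 18 h at 37C to 11 concentrations in triplicate; CCF4 460:530 nm ratio after 2 h, DMSO-referenced.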

[6] = TOX21_TRB_BLA_Antagonist_Followup_viability: Viability Assessment in the Tox21 Thyroid Hormone Receptor beta Antagonism Beta-lactamase (BLA) Follow-Up Assay (AID 2283961)
Outline: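 ATP-based CellTiter-Glo luminescence (30 min, room temperature) run in the same wells as the TRβ-bla readout. Cells: GeneBLAzer HEK293T expressing GAL4-TRβ LBD, exposed 18 h at 37C to compounds at 11 concentrations in triplicate, stripped-serum medium.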

THRB (gene 7068) [7] = target: THRB (gene 7068) (UniProt P10828); assay: TOX21_TRB_COA_Antagonist_Followup_ratio: Tox21 Thyroid Hormone Receptor beta Antagonism through Coactivator Recruitment Follow-Up Assay, Ratio (AID 2283967)
Outline: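 Cell-free TR-FRET: GST-TRb LBD (5.0 nM) with fluorescein-SRC-2 peptide (200 nM) and Tb anti-GST antibody (2 nM), 0.10% BSA. 520:495 nm emission ratio normalized to DMSO (0%) and T3 (100%).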

[8] = target: Retinoic acid receptor RXR-alpha (Homo sapiens) (UniProt P19793); assay: TOX21_TR_RXR_BLA_Antagonist_Followup_ratio: Tox21 Thyroid Hormone Receptor beta Retinoid X Receptor alpha (RXRa) Antagonism Beta-lactamase (BLA) Follow-Up Assay, Ratio (AID 2283972)
Source text: GeneBLAzer RXRa-UAS-bla HEK293T assay (RXRa-bla) (ThermoFisherScientific Catalog No. K1697) was run in qHTS 1536 well format as a secondary assay for specificity of response in the TOX21_TR_GH3_LUC_Agonist assay.TOX21_TR_RXR_BLA_Antagonist_Followup_ratio is an assay readout measuring reporter gene via receptor activity and designed using inducible reporter (beta lactamase induction) detected with GAL4 b-lactamase reporter gene. The signal is derived from the ratio of cleaved (ch2) to uncleaved (ch1) reporter gene substrate used as the measure of target activity.Data from the assay component TOX21_TR_RXR_BLA_Antagonist_Followup_ratio was analyzed into 1 assay endpoint. This assay endpoint, TOX21_TR_RXR_BLA_Antagonist_Followup_ratio, was analyzed in the positive analysis fitting direction relative to DMSO as the negative control and baseline of activity. Using a type of inducible reporter, loss-of-signal activity can be used to understand changes in the reporter gene as they relate to the gene RXRA. Furthermore, this assay endpoint can be referred to as a primary readout, because this assay has produced multiple assay endpoints and this ratio serves a reporter gene function to understand target activity. To generalize the intended target to other relatable targets, this assay endpoint is annotated to the nuclear receptor intended target family, where subfamily is non-steroidal. […]

[9] = TOX21_TR_RXR_BLA_Antagonist_Followup_viability: Viability Assessment in the Tox21 Thyroid Hormone Receptor beta Retinoid X Receptor alpha (RXRa) Antagonism Beta-lactamase (BLA) Follow-Up Assay (AID 2283979)
Outline: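 RXRa-bla HEK293T cells (2,500/well, phenol red-free DMEM, 2% charcoal-stripped FBS) were attached 5 h, then exposed to compounds at 11 concentrations in triplicate for 16 h at 37C. Viability measured by CellTiter-Glo ATP luminescence, bidirectional fitting versus DMSO.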

Retinoic acid receptor RXR-alpha (Homo sapiens), sequence (P19793 whole entry, looked up, the tested form may be a part): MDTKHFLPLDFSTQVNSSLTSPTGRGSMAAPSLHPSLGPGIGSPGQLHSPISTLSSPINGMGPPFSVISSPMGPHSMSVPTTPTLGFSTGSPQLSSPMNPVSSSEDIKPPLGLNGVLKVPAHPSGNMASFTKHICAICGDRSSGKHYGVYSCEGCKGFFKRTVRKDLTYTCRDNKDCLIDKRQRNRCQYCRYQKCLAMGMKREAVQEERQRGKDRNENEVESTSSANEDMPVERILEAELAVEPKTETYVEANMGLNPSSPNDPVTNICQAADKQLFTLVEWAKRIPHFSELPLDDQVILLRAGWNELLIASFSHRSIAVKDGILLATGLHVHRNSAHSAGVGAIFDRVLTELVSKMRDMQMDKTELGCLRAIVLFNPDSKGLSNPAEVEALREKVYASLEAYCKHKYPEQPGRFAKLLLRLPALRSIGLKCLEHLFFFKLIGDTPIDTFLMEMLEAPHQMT
THRB (gene 7068), sequence (P10828 whole entry, looked up, the tested form may be a part): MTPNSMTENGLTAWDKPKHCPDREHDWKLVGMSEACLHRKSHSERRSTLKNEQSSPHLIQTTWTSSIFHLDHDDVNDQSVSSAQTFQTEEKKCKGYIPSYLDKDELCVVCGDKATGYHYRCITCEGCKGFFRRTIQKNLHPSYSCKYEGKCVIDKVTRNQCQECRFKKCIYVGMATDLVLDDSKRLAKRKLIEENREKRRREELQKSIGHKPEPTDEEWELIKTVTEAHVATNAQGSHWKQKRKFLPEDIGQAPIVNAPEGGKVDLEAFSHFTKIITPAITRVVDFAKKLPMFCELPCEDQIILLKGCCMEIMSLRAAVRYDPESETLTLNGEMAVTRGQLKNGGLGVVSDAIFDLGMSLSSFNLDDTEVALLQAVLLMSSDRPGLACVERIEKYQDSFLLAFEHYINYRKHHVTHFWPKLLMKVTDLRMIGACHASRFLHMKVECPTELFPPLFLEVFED

CCCCCCCCCCCCCCN(CCO)CCO
AC50 (DIO1 (gene 1733)): 30.6 µM (active)

CCOc1ccc(N=Nc2ccc(C=Cc3ccc(N=Nc4ccc(OCC)cc4)cc3S(=O)(=O)O)c(S(=O)(=O)O)c2)cc1
AC50 (DIO1 (gene 1733)): 0.72 µM (active)

OCCCCC(O)CO (centres undefined)
outcome (THRB (gene 7068) [1]): inactive
outcome (THRB (gene 7068) [2]): inactive
outcome [3]: inactive

O=Cc1ccccc1S(=O)(=O)O
outcome (THRB (gene 7068) [2]): inactive
outcome [3]: inactive
outcome [4]: inactive

CCCCC(CC)COC(=O)c1ccc(O)cc1 (centres undefined)
AC50 (DIO1 (gene 1733)): 85.4 µM (active)

Oc1c(Cl)cc(Cl)c(Cl)c1Cc1c(O)c(Cl)cc(Cl)c1Cl
AC50 (THRB (gene 7068) [5]): 20 µM (active)
AC50 [6]: 8.64 µM (active)
outcome (THRB (gene 7068) [7]): inactive
outcome [8]: inactive
AC50 [9]: 33.3 µM (active)

N[C@@H](Cc1cc(I)c(Oc2cc(I)c(O)c(I)c2)c(I)c1)C(=O)O
outcome [3]: inactive
outcome [4]: inactive

C=C1CC[C@H](O)C/C1=C/C=C1\CCC[C@]2(C)[C@@H]([C@H](C)/C=C/[C@H](C)C(C)C)CC[C@@H]12
AC50 (DIO1 (gene 1733)): 19.8 µM (active)

CC(C)CCCCCCCCCCCCCCC(=O)O
AC50 (DIO1 (gene 1733)): 72.8 µM (active)

Oc1ccc2cc(SSc3ccc4cc(O)ccc4c3)ccc2c1
AC50 (DIO1 (gene 1733)): 2.62 µM (active)

Cc1cc(C)nc(NS(=O)(=O)c2ccc(N)cc2)n1
outcome (THRB (gene 7068) [2]): inactive
outcome [3]: inactive
outcome [4]: inactive

C[C@H](CCC(=O)NCC(=O)O)[C@H]1CC[C@H]2[C@@H]3[C@H](O)C[C@@H]4C[C@H](O)CC[C@]4(C)[C@H]3C[C@H](O)[C@]12C
outcome (THRB (gene 7068) [1]): inactive
outcome (THRB (gene 7068) [2]): inactive
outcome [3]: inactive
outcome [4]: inactive

CC(=O)Nc1ccc(C(=O)CCl)cc1
outcome (THRB (gene 7068) [2]): inactive
AC50 [4]: 69.1 µM (active)

CCCCCCCCC=CCCCCCCCC1=NCCN1CCO
AC50 (DIO1 (gene 1733)): 36.3 µM (active)
